Screens deposited in PubChem BioAssay by National Center for Advancing Translational Sciences (NCATS).
TGFb inhibitor: qHTS for Inhibitors of TGF-b; Potency, µM (highest dose often 46.1 µM), inactives show at the top dose activity, negative = inhibition, usual class: inhibitors; HepG2 CAGA-GFP TGF-b/SMAD3 reporter, GFP fluorescence, 18 h; TGF-beta stimulated, 500 pg/mL final; 1.2% of 410,000 active; AID 588855, 2011; further: potency means the concentration at half of the fitted maximal effect; on the % scale 0 is the no-effect control and ±100 the full control effect; nearly all actives have a fitted effect of over 65% in size
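HEPG2 CAGA-GFP reporter cells (1000/well, DMEM with 1% FBS) received compounds, then recombinant TGF-beta at 500 pg/mL final for 18 hours at 37 degrees C. Per-cell GFP summed per well was normalised to unstimulated and stimulated DMSO controls before curve fitting.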
HepG2 tox: qHTS for Inhibitors of TGF-b: Cytotox Counterscreen. HepG2 CAGA-GFP viability, ATP luminescence, 18 h. Potency, µM (titrated, usually from 46.1 µM), for inactives: top-dose activity change, negative = cytotoxicity, most hits filed as cytotoxic. 0.76% of 410,000 active; further: potency means the concentration at half of the fitted maximal effect
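HepG2 CAGA-GFP cells (1000/well, DMEM with 1% FBS) received compound, then TGF-beta at 500 pg/mL final, and were incubated 18 hours at 37 degrees C. Viability was read by CellTiter-Glo luminescence. Media-only wells were set as complete cell-killing and DMSO as no toxicity.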
TDP1 cell CPT: qHTS for Inhibitors of human tyrosyl-DNA phosphodiesterase 1 (TDP1): qHTS in cells in presence of CPT. chicken DT40 Tdp1-/-;hTDP1 cells + 20 nM CPT, ATP luminescence, 48 h. Potency, µM (series often up to 46.2 µM), inactives show at the highest dose activity change, negative = growth inhibition, hits mostly inhibitors. 12% of 420,000 active. AID 686979, 2013; further: potency means the concentration at half of the fitted maximal effect; on the % scale 0 is the no-effect control and ±100 the full control effect; nearly all actives have a fitted effect of over 55% in size
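Chicken DT40 Tdp1-/- cells stably complemented with human TDP1 were seeded at 400 cells/well in medium containing 20 nM camptothecin, exposed to pin-transferred compounds, and grown at 37 °C for at least 48 hr. Viability was read as ATP luminescence.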
DT40 TDP1 no CPT: qHTS for Inhibitors of human tyrosyl-DNA phosphodiesterase 1 (TDP1): qHTS in cells in absence of CPT; 15% of 420,000 active; DT40 Tdp1-/- hTDP1 cells, no CPT, ATP luminescence, 48 h; Potency, µM (doses to about 46.2 µM), for inactives: at the highest dose activity change, negative = growth inhibition, usual class: inhibitors; AID 686978, 2013; further: potency means the concentration at half of the fitted maximal effect; on the % scale 0 is the no-effect control and ±100 the full control effect; nearly all actives have a fitted effect of over 55% in size
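Growth kinetics read by CellTiter-Glo luminescence after ≥48 hr at 37 °C. Cells: DT40 Tdp1-/- stably carrying human TDP1, 400 per well, compound exposure in the absence of CPT (DMSO vehicle).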
IL-1B inflam inh: qHTS for Inhibitors of Inflammasome Signaling: IL-1-beta AlphaLISA Primary Screen | THP-1 LPS/ATP IL-1B secretion, AlphaLISA, 16 h; stronger effect = lower value | activity change, % at 57.5 µM | 4.7% of 360,000 active; in the data active means activity change below about -50%; inconclusive means mostly about -30% to -49%; further: on the % scale 0 is the no-effect control and ±100 the full control effect
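Secreted IL-1B measured by AlphaLISA bead assay after 16 h compound exposure of THP-1 cells; compounds (final up to 57.5 uM) added 1 h before LPS (250 ng/mL) and ATP (1.25 mM) stimulation; lower signal means less secretion.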
TDP1 inh: qHTS Assay for Inhibitors of Tyrosyl-DNA Phosphodiesterase (TDP1). Tyrosyl-DNA phosphodiesterase 1 (Homo sapiens), Q9NUW8. recombinant TDP1, AlphaScreen DNA substrate cleavage. Potency, µM (highest dose often 130 µM), for the others: at the highest dose activity change, negative = inhibition, usual class: inhibitors. 0.28% of 350,000 active; further: potency means the concentration at half of the fitted maximal effect; on the % scale 0 is the no-effect control and ±100 the full control effect; nearly all actives have a fitted effect of over 40% in size
Target sequence (Q9NUW8 whole entry, looked up): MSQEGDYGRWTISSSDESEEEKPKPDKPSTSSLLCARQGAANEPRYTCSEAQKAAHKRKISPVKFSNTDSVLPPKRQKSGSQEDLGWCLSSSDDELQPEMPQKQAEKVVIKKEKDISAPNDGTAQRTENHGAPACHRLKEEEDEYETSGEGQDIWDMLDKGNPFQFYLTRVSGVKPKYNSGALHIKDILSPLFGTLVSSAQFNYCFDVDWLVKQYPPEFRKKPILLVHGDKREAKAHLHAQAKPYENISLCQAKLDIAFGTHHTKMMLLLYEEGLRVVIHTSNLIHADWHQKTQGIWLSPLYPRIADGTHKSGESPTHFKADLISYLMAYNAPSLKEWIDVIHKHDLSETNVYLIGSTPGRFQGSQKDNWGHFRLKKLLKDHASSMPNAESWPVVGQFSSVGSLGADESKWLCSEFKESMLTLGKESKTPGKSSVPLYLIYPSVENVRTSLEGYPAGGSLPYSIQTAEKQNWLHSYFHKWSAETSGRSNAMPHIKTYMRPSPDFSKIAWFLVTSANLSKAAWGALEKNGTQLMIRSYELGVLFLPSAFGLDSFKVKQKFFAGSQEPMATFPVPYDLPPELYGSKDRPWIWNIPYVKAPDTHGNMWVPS
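E. coli-derived human Tdp1, 1 nM final. Cpd preinc 15 min RT; substrate 15 nM final, 5 min RT; AS bead mix 10 ug/ml final, 10 min RT. Signal loss = tyrosine-FITC cleavage. No-enzyme wells = max signal.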
* = called active by the depositor; ? = inconclusive; . = not tested or not shown; [ ] = another dose, or the depositor's remark. A selection: hits, their analogues and other compounds. The true share with any hit is near 19%. Unless noted, the call rests on the fitted dose curve; in most records, active means well fitted curve in the direction sought with a large enough effect; inconclusive means small, poorly fitted or top-dose-only effect, or another doubt; inactive means no such curve, though single readings can be large; an effect the other way counts as inactive or inconclusive.

SMILES	TGFb inhibitor	HepG2 tox	TDP1 cell CPT	DT40 TDP1 no CPT	IL-1B inflam inh	TDP1 inh
C=C1CCC[C@]2(C)C[C@H]3OC(=O)C(CNCC(OC)OC)[C@H]3CC12 (stereo not given in full)	0.0%	18.0%	?	18.4µM*	-78.4*	.
Cc1occc1-c1nnc(SCC(=O)Nc2nc(C(C)(C)C)cs2)o1	?	-33.1%	9.2µM*	10.3µM*	-0.5	4.0%
CC(Nc1nc(-c2ccncc2)nc2ccccc12)c1ccccc1 (stereo not given)	?	-39.8%	18.4µM*	18.4µM*	74.4	.
CCc1cc(-c2nc(N)ncc2-c2ccc(Br)cc2)c(O)cc1OC	?	22.4µM*	?	?	36.6	5.0%
CCNC(=O)CC1C(=O)N(c2ccc(F)cc2)C(=O)N1Cc1ccc(OC)c(OC)c1 (stereo not given)	-29.2%	-11.3%	-10.0%	?	.	-3.8%
Cc1cc(C)cc(NC(=O)Oc2ccccc2N2CCCCC2)c1	1.1%	-16.2%	0.3%	-21.4%	.	.
COc1ccc(Nc2ncnc3sccc23)cc1	-2.8%	-1.2%	-7.7%	?	14.9	0.1%
COc1ccc(C(=O)CC(=O)c2c(O)cc(OC)cc2OC)cc1	.	.	.	.	.	6.9%[21 µM]
c1cc(-c2cc3nc(NC4CCCCC4)ccn3n2)ccc1OCCN1CCOCC1	11.2µM*	-71.9%	3.26µM*	3.26µM*	-76.4*	.
CC(=O)c1ccccc1OCCOCCOCCOc1ccccc1C(C)=O	6.0%	-25.0%	18.4µM*	?	-16.1	-13.9%
CCCC(=O)NC(c1ccccc1Cl)c1ccc2cccnc2c1O (stereo not given)	?	-3.3%	3.26µM*	5.17µM*	107.5	.
CC(=O)c1c(C)[nH]c(C(=O)CSc2nnc(-c3ccco3)n2Cc2ccccc2)c1C	1.2%	-16.8%	23.1µM*	16.4µM*	0.0	5.8%
Cc1ccc(-n2c3nc(=O)n(C)c(=O)c-3cc3c(Cl)cccc32)c(C)c1	6.7%	1.0%	-14.5%	?	.	0.0%
Fc1ccc(-c2nnc(NC3=NCCCCC3)o2)cc1	4.8%	12.6µM*	?	13µM*	10.9	1.0%
O=C(Nc1cccc(-c2ccc(N3CCCCC3)nn2)c1)c1ccc(Br)o1	-8.3%	-44.4%	20.6µM*	11.6µM*	20.8	.
CC(C)(C)NC(=O)C(c1ccncc1)n1c(=O)c(-c2cc3ccccc3[nH]2)nc2ccccc21 (stereo not given)	.	.	23.1µM*	16.4µM*	-123.1*	.
COC(=O)C/C=C\[C@@H](C)[C@@H](/C=N\OCC[C@@H]1C=C[C@H](OC(C)=O)[C@H](COC(C)=O)O1)OC	.	.	.	.	.	5.8%[21 µM]
CC(=O)Nc1cc(-c2ccc(N(C)C)cc2)cn2c(-c3ccc(F)c(Cl)c3)cnc12	30.8%	0.7%	18.4µM*	14.6µM*	-17.0	.
CCOC(=O)C1=C(C)Nc2ncnn2C1c1cc(Br)ccc1F (stereo not given)	-25.1%	-14.1%	?	25.9µM*	12.8	4.4%
COCc1c(C(=O)N2CCN(C(C)C)CC2)cnn1-c1nccc(-c2cc(C)sc2C)n1	.	.	3.4%	-11.4%	.	.
COC(=O)c1cc(NS(=O)(=O)c2cc(Br)cc3c2N(C(C)=O)CC3)cc(C(=O)OC)c1	-38.5%	1.9%	-18.1%	-19.6%	.	5.7%
O=C(COC(=O)c1ccccc1Br)Nc1ccc2[nH]c(=O)[nH]c2c1	-9.8%	0.0%	-1.5%	12.1%	12.8	-5.6%
COc1ncnc2c1ncn2CCCN1CCN(Cc2cccc3ccccc23)CC1	0.3%	-27.9%	?	23.1µM*	-4.5	.
COC(=O)c1ccc(NC(=O)Nc2ccc([N+](=O)[O-])cc2)cc1	-16.1%	3.4%	2.59µM*	2.31µM*	?	.
CC1CC(C)CN(C(=O)Cn2nnc(-c3ccc(Br)cc3)n2)C1 (stereo not given)	-1.1%	-16.6%	2.9%	-20.7%	10.3	.
SMILES	TGFb inhibitor	HepG2 tox	TDP1 cell CPT	DT40 TDP1 no CPT	IL-1B inflam inh	TDP1 inh
COc1ccc(CNC(=O)C2CCN(S(=O)(=O)c3c(C)noc3/C=C/c3cccs3)CC2)cc1	-7.1%	-26.1%	-23.2%	-27.0%	.	4.7%
O=C(CNS(=O)(=O)c1ccc(Br)cc1)N1CCN(c2ccc(F)cc2)CC1	-21.2%	-5.2%	?	18.4µM*	-12.2	1.7%
CCc1ccc(C(=O)NNc2ccc(Cl)cc2)cc1	1.4%	-31.9%	-9.3%	-16.8%	-23.4	11.4%
CCOC(=O)CN1C(=O)N[C@@H](c2ccccc2)[C@H](C(=O)OC)[C@H]1C	.	.	.	.	.	8.6%[21 µM]
CC(C)(C)c1ccc(COC(=O)Nc2ccc(F)cc2)cc1	-15.6%	-14.8%	-13.2%	-18.0%	-0.7	5.1%
CCN1C(=O)c2ccccc2Sc2ccc(NC(=O)Nc3ccc(C(C)=O)cc3)cc21	?	-22.5%	?	20.6µM*	.	5.7%
COc1ccccc1NC(=O)CSc1oc(-c2ccccc2)nc1S(=O)(=O)c1ccc(C)cc1	-14.7%	-14.0%	18.4µM*	20.6µM*	.	0.0%
CCOc1ccc(-c2cn3c(n2)sc2cc(C(=O)NCCc4ccc(OC)c(OC)c4)ccc23)cc1	-19.3%	-42.1%	11.6µM*	10.3µM*	.	3.9%
COCCNC(=O)c1cnn(-c2ccc(C)cc2C)c1C1CCN(C(=O)OC(C)(C)C)CC1	-1.6%	-19.0%	?	?	.	5.3%
O=C(CSc1cccc[n+]1[O-])Nc1ccc(C(F)(F)F)cc1[N+](=O)[O-]	10.7%	-6.2%	-15.8%	-1.6%	-3.2	2.5%
CC(NC(=O)Cc1cccs1)C(c1cccs1)N1CCN(c2ccccc2)CC1 (stereo not given)	9.5%	-13.9%	?	?	-4.0	.
Cc1ccc(S(=O)(=O)N(CCC(=O)NCC(c2ccccc2)N(C)C)c2ccccc2)cc1 (stereo not given)	-2.6%	-2.9%	?	-22.1%	-13.0	.
